# SMN2 splice up: enhancers of SMN2 splice variant expression | 210,000 compounds, 2.8% hits | AID 1458 | Potency, µM (titrated, usually from 46.1 µM), without a hit: at the top dose activity change, positive = activation, usual class: activators | HEK293 SMN2-luciferase splicing reporter, luminescence, 30-36 h; note: % of control where 0% means no effect; nearly all actives have a fitted effect of over 55% in size
#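 HEK293 cells carry an SMN2 minigene-luciferase reporter in which exon 7 inclusion puts luciferase in frame. Cells were seeded at 2000 cells/well, attached for 10-12 hours, then exposed to compounds for 30-36 hours at 37C before ONE-Glo luminescence.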
# Rab9 promoter act: activates the Rab9 promoter; Huh7 Rab9 promoter-luciferase reporter, luminescence, 24 h; Potency, µM (top dose mostly 9.22 µM), without a hit: at the top dose activation, negative = inhibition, actives largely listed as activators; 320,000 compounds, 2.8% hits; AID 485297; note: % of control where 0% means no effect; nearly all actives have a fitted effect of over 60% in size
#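 Stable Rab9-luc Huh7, 1500 cells/well, 2 h settle; cmpd in DMSO, 24 h, 37 °C/5% CO2; luciferase reagent 10 min RT; luminescence.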
# NPC1 promoter act: activates the NPC1 promoter; Huh7 NPC1 promoter luciferase reporter, 24 h; Potency, µM (titrated, usually from 9.22 µM), without a hit: top-dose activation, actives largely listed as activators; 320,000 compounds, 2.4% hits; AID 485313; note: % of control where 0% means no effect; nearly all actives have a fitted effect of over 60% in size
#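 Cells: Huh7 expressing luciferase under the NPC1 promoter, 1500/well. Seeded 2 h, compound added, incubated 24 h at 37 °C. Luciferase reagent, 10 min ambient, then luminescence.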
# ELG1 genotoxic: inducers of genotoxicity in HEK293T ELG1-luciferase cells; AID 504466; HEK293T ELG1-luciferase reporter, luminescence, 16 h; Potency, µM (titrated, usually from 46 µM), without a hit: top-dose activity change, positive = activation, usual class: activators; 330,000 compounds, 1.3% hits; note: % of control where 0% means no effect; nearly all actives have a fitted effect of over 60% in size
#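 HEK293T cells expressing luciferase-tagged ELG1 were treated with compound or DMSO for 16 hr at 37°C. Luciferase activity was then read after 30 min with ONE-Glo at room temperature; rising signal flags genetic stress.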
# KinaseGlo FLuc: Kinase-Glo luciferase inhibition (counter-screen) | Kinase-Glo luciferase, ATP luminescence, 8 min | Potency, µM (top dose mostly 38.3 µM), inactives show top-dose activity change, negative = inhibition, actives largely listed as inhibitors | 200,000 compounds, 0.28% hits | Q27757; note: % is set by controls: 0 for no effect and ±100 for the full control effect; nearly all actives have a fitted effect of over 60% in size
#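 Kinase-Glo luciferase light output from ATP and luciferin was measured with 10 uM ATP, within the enzyme's linear range. Buffer: 50 mM imidazole pH 7.2, 50 mM KCl, 7 mM MgCl2, 0.01% Tween 20, 0.05% BSA; luminescence read after 8 min at ambient temperature.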
# FLuc counter: firefly luciferase modulation, counter-screen for miR-21 project | purified FLuc, Km substrates, luminescence inhibition | Potency, µM (highest dose often 57.5 µM), without a hit: at the highest dose activity change, negative = inhibition, usual class: inhibitors | 360,000 compounds, 6.9% hits | AID 588342;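 note: plate controls were vehicle for no effect and reference inhibitor for full effect; nearly all actives have a fitted effect of over 55% in size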
# Target sequence (P08659 whole entry, looked up): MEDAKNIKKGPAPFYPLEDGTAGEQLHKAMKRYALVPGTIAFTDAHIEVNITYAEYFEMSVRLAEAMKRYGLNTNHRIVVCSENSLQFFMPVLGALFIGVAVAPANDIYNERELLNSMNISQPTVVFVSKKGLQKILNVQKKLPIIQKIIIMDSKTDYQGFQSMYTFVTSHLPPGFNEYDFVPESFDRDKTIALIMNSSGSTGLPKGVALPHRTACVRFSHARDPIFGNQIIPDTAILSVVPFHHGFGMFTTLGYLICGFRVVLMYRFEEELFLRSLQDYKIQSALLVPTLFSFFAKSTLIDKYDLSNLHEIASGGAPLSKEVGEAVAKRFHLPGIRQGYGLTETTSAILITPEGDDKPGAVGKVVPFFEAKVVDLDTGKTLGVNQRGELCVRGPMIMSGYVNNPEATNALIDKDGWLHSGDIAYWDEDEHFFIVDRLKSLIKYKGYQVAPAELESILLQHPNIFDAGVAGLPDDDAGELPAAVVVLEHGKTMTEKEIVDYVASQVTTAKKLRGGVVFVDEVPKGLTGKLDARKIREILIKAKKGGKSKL
#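 Purified P. pyralis luciferase (10nM final) with 10uM D-luciferin and 10uM ATP (Km levels) in 50mM Tris acetate pH 7.5, 10mM Mg acetate, 0.01% Tween-20, 0.05% BSA; qHTS 6-point titration, ~60 µM downward; luminescence read.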
# * = called active by the depositor; ? = inconclusive; . = not tested or not shown; [ ] = dose if it differs, or a comment. This is a sample that favours compounds with a hit; in the whole collection about 7.3% have one here. Calls come from the whole dose curve; as a rule, active = well fitted curve in the direction sought with a large enough effect; inconclusive = small, poorly fitted or top-dose-only effect, or another doubt; inactive = no such curve, though single readings can be large; an effect the other way counts as inactive or inconclusive. Potency is the fitted concentration of half-maximal effect.
SMILES,SMN2 splice up,Rab9 promoter act,NPC1 promoter act,ELG1 genotoxic,KinaseGlo FLuc,FLuc counter
CNC(=O)c1ccc(NC(=O)c2nsc3ccccc23)cc1,2µM*,.,.,.,.,1.51µM*
Nc1ccc2oc(-c3ccccc3Br)nc2c1,12.6µM*,.,.,.,.,3.38µM*
COc1cccc(NC(=O)c2ccc3c(c2)CCCC3)c1,.,1.41µM*,1.41µM*,2.59µM*,.,1.2µM*
O=C(c1c[nH]c2ccccc12)N1CCN(Cc2ccccc2)CC1,-18.3%,3.7%,-3.4%,-4.7%,-0.7%,21.3µM*
O=C(c1cc(-c2cccnc2)nc2ccccc12)N1CCCc2ccccc21,-6.6%,1.5%,-4.1%,-5.2%,0.6%,-19.1%
CCCCN(CC)CCNC(=O)c1c(C)oc2ncnc(N3CCOCC3)c12,.,.,.,.,.,-4.4%
COc1cccc(CNC(=O)c2cc3c(=O)n(Cc4cccnc4)ccc3nc2C)c1,.,.,.,.,.,0.4%
O=C1C2=C(S[C@@H]3O[C@H](CO)[C@@H](O)[C@H](O)[C@H]3O2)C(=O)c2ccccc21,-28.0%,.,.,.,-8.0%,.
CC(=O)C1=C(c2ccc(F)cc2)N(C(C)=O)n2c(nnc2C2CCCCC2)S1,.,.,.,.,.,2.5%
COc1cccc(C(=O)Nc2cccc(C(=O)NC3=NN(c4c(Cl)cc(Cl)cc4Cl)C(=O)C3)c2)c1,8.7%,17.4%,-1.8%,9.2%,-1.7%,9.53µM*
COc1ccc(OCC(=O)Nc2cccc(NC(=O)COc3ccc(OC)cc3)n2)cc1,-10.6%,?,2.51µM*,?,-13.2%,2.13µM*
N/C(=N\OC(=O)c1cccc(Br)c1)c1ccccn1,.,3.98µM*,3.55µM*,?,.,0.426µM*
COc1cccc(CNc2nc(-c3cccnc3)nc3ccccc23)c1,3.2%,-5.8%,16.4%,-5.2%,3.1%,-11.3%
COc1ccc(C(=O)Nc2cccc(C(=O)NCc3ccco3)c2)cc1,.,17.0%,18.5%,1.6%,-8.0%,12µM*
COc1cc(OC)c(NC(=O)N2CCc3c(sc4c3CCCC4)C2c2ccccc2)cc1Cl (stereo unspecified),.,.,.,.,.,1.8%
O=C(N/N=C/c1cccs1)c1ccc2ccccc2c1,.,?,0.6%,16.0%,.,10.7µM*
COc1cccc(C(=O)Nc2cccc3ccccc23)c1OC,.,26.1%,18.7%,2.2%,.,?
Cc1cc(C)cc(NC(=O)c2cc(C)nc3c2c(C)nn3-c2ccccc2)c1,.,.,.,.,.,3.8%
O=C(NNC(=S)Nc1ccccc1)c1ccc(O)cc1,.,3.55µM*,3.55µM*,?,.,?
Cc1cccc2nc(CSc3ccccc3C(=O)O)cn12,.,?,28.2%,8.2%,.,15.1µM*
O=C(c1cc(-c2ccc(Br)cc2)on1)N1CCOCC1,.,0.316µM*,0.316µM*,3.66µM*,.,1.9µM*
CC(C)c1ccc2c(c1)C1(NN=C(c3ccccc3)S1)C(=O)N2 (stereo unspecified),-70.9%,-0.8%,-6.0%,19.1%,-7.1%,16.9µM*
CCCCOc1ncnc2c1[nH]c1ccc(F)cc12,-55.8%,-25.1%,-14.2%,-0.6%,-0.5%,2.69µM*
CC(C)(C)c1ccc(C(=O)Nc2ccc(NC(=O)c3ccc(Cl)c(Cl)c3)cc2)cc1,-7.7%,.,.,.,.,1.4%
Oc1ccc(-c2nc3ccccc3s2)cc1,.,2.82µM*,2.82µM*,3.66µM*,.,1.9µM*
SMILES,SMN2 splice up,Rab9 promoter act,NPC1 promoter act,ELG1 genotoxic,KinaseGlo FLuc,FLuc counter
O=C1CC(c2ccc3c(c2)OCCO3)Oc2ccc([N+](=O)[O-])cc21 (stereo unspecified),.,0.562µM*,?,0.651µM*,.,0.269µM*
CN(C)c1ccc(/C=C/c2nnnn2-c2ccccc2)cc1,15.8µM*,1.58µM*,2µM*,?,-4.6%,8.49µM*
COc1ccc(-n2c(SCc3ccccc3F)nc3c([nH]c4ccccc43)c2=O)cc1,.,.,.,.,.,0.4%
Cc1c(C(=O)N2CCCCCC2)c(S(=O)(=O)Nc2ccc(OC(F)(F)F)cc2)c(C)n1C,.,.,.,.,.,1.0%
Cc1cc(C)cc(NC(=O)N2CCN(C(=O)c3nsc4ccccc34)CC2)c1,.,.,.,.,.,-0.9%
Cc1cc(C)cc(NC(=O)COC(=O)CCCC2=NS(=O)(=O)c3ccccc3N2)c1,-13.9%,-2.4%,-4.8%,-1.0%,0.0%,-15.9%
O=C(O)c1cccc(-c2nc(-c3ccccc3C(F)(F)F)no2)c1,.,.,.,.,.,0.169µM*
COc1ccc(NC(=O)CN(C)C(=O)c2cn(-c3ccccc3)nc2-c2ccc(F)cc2)cc1,.,1.4%,-1.1%,-3.6%,.,21.3µM*
O=[N+]([O-])c1nn(-c2ccc3c(c2)OCCO3)n(O)c1=NCc1ccc(F)cc1,3.98µM*,3.55µM*,?,?,-13.6%,4.26µM*
COc1ccc(-n2nnnc2C2CCN(S(=O)(=O)c3ccc(NC(C)=O)cc3)CC2)cc1,-19.9%,.,.,.,.,1.2%
Cc1ccccc1C(=O)n1nc(-c2ccco2)nc1NCc1cccs1,2.4%,.,.,.,.,-7.3%
Cc1ccc(N=C2NC(=O)/C(=C/c3cccn3C)S2)c(C)c1,.,-0.5%,0.4%,-8.5%,.,-0.3%
COc1cccc(CNC(=O)c2ccc(NC(=O)N3CC(C)Sc4ccccc43)cc2)c1 (stereo unspecified),-0.8%,.,.,.,.,0.2%
COc1ccc(/C(N)=N/OC(=O)CSc2ccccc2)cc1OC,12.3%,17.5%,27.4%,18.4µM*,-1.8%,23.9µM*
COC(=O)c1ccc(COc2ccc(-c3nnn(CC(=O)NC(C)(C)C)n3)cc2)cc1,14.1µM*,-9.1%,-1.5%,?,-0.8%,1.1%
Oc1ccc(NCc2ccc(OCc3ccccc3Cl)cc2)cc1,6.6%,.,.,.,.,26.9µM*
Cc1ccc(C2C=NN(c3ccccc3)C2=O)cc1 (stereo unspecified),.,?,15.7%,?,-2.6%,12µM*
CC1(C)CC(=O)C(C=Nc2ccc3c(c2)OCO3)=C(O)C1,?,17.7%,0.0%,?,-6.3%,15.1µM*
Cc1nc(-n2nc(C)c(CCC(C)C)c2C)sc1C(=O)Nc1ccc(Cl)cc1,.,.,.,.,.,-2.5%
CCCCNc1ncnc2c1cnn2-c1ccc(C)cc1C,-27.9%,-7.4%,-0.7%,14.3%,1.1%,-19.5%
CCCCN1c2ccccc2N(CCCO)c2cc(C)nnc21,13.0%,3.5%,12.7%,-2.1%,-0.6%,12µM*
CC(C)C[C@@H](C=O)NC(=O)[C@H](CC(C)C)NC(=O)[C@H](CC(C)C)NC(=O)OCc1ccccc1,-68.9%,.,.,.,.,.
